# According to PubChem BioAssay:
# Active and inactive are the calls of the source. Unless noted, no rule for the calls is given here.
# Legend:
# [1] = A549 cell viability effects, profiling panel, calcein-AM fluorescence, 48 h, basal (AID 1162); conditions: higher = more signal; also: test concentration not given here
# [2] = adipocyte viability effects, profiling panel, cell-based, 3T3-L1 adipocytes, calcein-AM fluorescence, 48 h, basal (AID 1163); conditions: 3T3-L1 adipocytes viability, higher = more signal; also: test concentration not given here
# [3] = HepG2 cell viability effects, profiling panel, calcein-AM fluorescence, 48 h, basal (AID 1164); conditions: higher = more signal; also: test concentration not given here
# [4] = MM1S cell viability effects, profiling panel, calcein-AM fluorescence, 48 h, basal (AID 1165); conditions: higher = more signal;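 also: viability of MM1S multiple myeloma cells under basal unstimulated conditions; test concentration not given here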
# [5] = basal RPMI8226 viability, no added stimulus, profiling panel, cell-based, calcein-AM fluorescence, 48 h, PK04 Diversity Set (AID 1166); conditions: RPMI8226 myeloma viability, higher = more signal;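 also: cells grown under basal conditions without added stimulus; test concentration not given here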
# [6] = basal HepG2 mitochondrial membrane potential changes, profiling panel, cell-based, JC-1 fluorescence, 24 h, 100 nL compound (AID 1167); conditions: higher = more signal; also: test concentration not given here
# [7] = basal 3T3-L1 adipocyte mitochondrial potential changes, profiling panel, cell-based, JC-1 fluorescence, 3T3-L1 adipocytes, 24 h, 100 nL compound (AID 1168); conditions: JC-1 mitochondrial fluorescence, higher = more signal, called active from +8 up or from −8 down; also: test concentration not given here
# [8] = basal RPMI8226 mitochondrial membrane potential changes, profiling panel, cell-based, JC-1 fluorescence, 24 h, 100 nL compound (AID 1169); conditions: RPMI8226 myeloma, JC-1 mitochondrial potential fluorescence, higher = more signal; also: test concentration not given here
# [9] = basal MM1S mitochondrial membrane potential changes, profiling panel, cell-based, JC-1 fluorescence, 24 h, 100 nL compound (AID 1170); conditions: higher = more signal; also: test concentration not given here
# [10] = A549 lung cancer cell viability effects, profiling panel, resazurin fluorescence, 24 h, PK04 Diversity Set (AID 1171); conditions: higher = more signal, called active from +8 up or from −8 down; also: test concentration not given here
# [11] = HepG2 liver cancer cell viability effects, profiling panel, resazurin fluorescence, 24 h, PK04 Diversity Set (AID 1172); conditions: higher = more signal; also: test concentration not given here
# [12] = basal S. cerevisiae growth modulation, no modifier, primary screen, OD600, strain BY4716, 24 h, basal condition (AID 1173); conditions: OD600, 24 h, higher = more signal, called active from +8 up or from −8 down
# [13] = MM1S myeloma cell viability, profiling panel, resazurin fluorescence, basal, 24 h, PK04 Diversity Set (AID 1174); conditions: higher = more signal, called active from +8 up or from −8 down;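 also: MM1S multiple myeloma cell line; test concentration not given here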
# [14] = target: Dihydroorotate dehydrogenase (quinone), mitochondrial (Plasmodium falciparum (isolate 3D7)) (UniProt Q08210); assay: PfDHODH enzyme inhibitors, primary screen, biochemical, C-terminal His tag, absorbance 600 nm (AID 1175); conditions: DCIP absorbance 600 nm, higher = more signal, called active from +8 up or from −8 down;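 also: recombinant parasite enzyme with a five histidine tag at its C terminus; test concentration not given here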
# [15] = P. aeruginosa biofilm formation inhibitors, primary screen, strain PAO1, LB-PBS medium, absorbance 600 nm (AID 1176); also: test concentration not given here; conditions: P. aeruginosa PAO1 growth/biofilm, A600, 12 h; higher = more signal
# [16] = S. cerevisiae RM11-1a growth modifiers, primary screen, strain RM11-1a, OD600, basal, 24 h (AID 1177); conditions: OD600, 24 h, higher = more signal, called active from +8 up or from −8 down;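 also: cultures grown under basal conditions with no added stressor; test concentration not given here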
# [17] = E. coli acrAB mutant growth effects, primary screen, E. coli filamentation inducers, strain DRC39, OD650, 24 h (AID 1178); conditions: higher = more signal, called active from +8 up or from −8 down;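 also: growth measured as culture turbidity by optical density at 650 nm; test concentration not given here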
# [18] = E. coli acrAB mutant growth effects, primary screen, E. coli filamentation inducers, strain DRC39, OD650, 48 h (AID 1179);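 also: screen aims at cell division blockers that make cells filament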; conditions: E. coli DRC39 delta-acrAB growth, higher = more signal, called active from +8 up or from −8 down
# [19] = RPMI8226 myeloma cell viability, profiling panel, resazurin fluorescence, basal, 24 h, PK04 Diversity Set (AID 1180); conditions: higher = more signal;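 also: RPMI8826 multiple myeloma cell line at 5000 cells per well; test concentration not given here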
# [20] = target: E3 ubiquitin-protein ligase XIAP (Homo sapiens) (UniProt P98170); assay: XIAP binders, primary screen, biophysical, small-molecule microarray, fluorescence 635 nm (AID 1181); conditions: small-molecule microarray binding, higher = more signal;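 also: score merges 667 nm emission and signal to noise over triplicate slides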
# E3 ubiquitin-protein ligase XIAP (Homo sapiens), sequence (P98170 whole entry, looked up): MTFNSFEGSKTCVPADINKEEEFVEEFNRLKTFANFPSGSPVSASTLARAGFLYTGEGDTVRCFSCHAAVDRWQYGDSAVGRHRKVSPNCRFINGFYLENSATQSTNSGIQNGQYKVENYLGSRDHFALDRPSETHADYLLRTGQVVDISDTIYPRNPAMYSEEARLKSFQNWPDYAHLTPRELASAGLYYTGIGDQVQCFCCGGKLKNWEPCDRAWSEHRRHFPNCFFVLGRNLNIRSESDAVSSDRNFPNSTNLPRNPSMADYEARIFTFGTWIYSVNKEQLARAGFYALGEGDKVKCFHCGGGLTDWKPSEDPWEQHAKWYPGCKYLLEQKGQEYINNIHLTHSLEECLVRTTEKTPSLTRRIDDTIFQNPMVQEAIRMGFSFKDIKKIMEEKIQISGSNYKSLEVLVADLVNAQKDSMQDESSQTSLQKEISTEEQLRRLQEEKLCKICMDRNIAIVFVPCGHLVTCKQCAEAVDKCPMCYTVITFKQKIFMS
# Dihydroorotate dehydrogenase (quinone), mitochondrial (Plasmodium falciparum (isolate 3D7)), sequence (Q08210 whole entry, looked up): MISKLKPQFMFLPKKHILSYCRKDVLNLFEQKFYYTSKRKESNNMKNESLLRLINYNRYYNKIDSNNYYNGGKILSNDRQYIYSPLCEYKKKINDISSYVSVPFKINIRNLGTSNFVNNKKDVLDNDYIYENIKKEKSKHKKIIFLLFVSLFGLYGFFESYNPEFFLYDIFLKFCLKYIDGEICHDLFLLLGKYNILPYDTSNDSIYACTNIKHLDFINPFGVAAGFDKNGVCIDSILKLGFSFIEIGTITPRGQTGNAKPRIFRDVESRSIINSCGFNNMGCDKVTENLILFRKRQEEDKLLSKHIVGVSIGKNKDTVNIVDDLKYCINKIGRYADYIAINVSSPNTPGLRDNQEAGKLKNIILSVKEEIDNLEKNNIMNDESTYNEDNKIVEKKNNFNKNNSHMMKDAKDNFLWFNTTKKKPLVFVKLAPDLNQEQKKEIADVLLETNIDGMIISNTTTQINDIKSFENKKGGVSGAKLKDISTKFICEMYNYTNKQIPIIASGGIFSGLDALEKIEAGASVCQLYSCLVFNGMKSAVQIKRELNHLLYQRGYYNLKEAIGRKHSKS
Compound,z-score [1],z-score [2],z-score [3],z-score [4],z-score [5],z-score [6],z-score [7],z-score [8],z-score [9],z-score [10],z-score [11],z-score [12],z-score [13],composite z-score [14],z-score [15],z-score [16],z-score [17],z-score [18],z-score [19],composite z-score [20]
COCCOC(=O)N1C(=O)[C@@]2(c3cc(C#Cc4ccc(OC)cc4)ccc31)[C@H](c1ccc(OCCO)cc1)N1[C@H](c3ccccc3)[C@H](c3ccccc3)OC(=O)[C@H]1[C@@H]2C(=O)N1CCc2cc(OC)c(OC)cc2C1,0.618,0.979,0.156,0.427,0.959,-0.343,2.92 (inactive),-0.322,-1.24,0.216 (inactive),1.04,2.62 (inactive),1.02 (inactive),-0.0321 (inactive),3.34 (inactive),3.55 (inactive),-0.148 (inactive),0.0574 (inactive),0.928,-0.0476
COCCn1c(C(=O)N2CCCC2)cc2c1C[C@H]1CN(C(=O)c3ccccc3)[C@@](Cc3ccc(OC)cc3)(C(=O)OC)[C@@H]21,0.476,0.238,1.35,0.776,0.426,2.71,0.0944 (inactive),0.00347,-0.828,-0.253 (inactive),-0.818,-0.35 (inactive),-0.716 (inactive),-1.79 (inactive),0.576 (inactive),-0.944 (inactive),-0.0628 (inactive),0.763 (inactive),-0.939,0.232
CS(=O)(=O)CCOC(=O)C1=CC(c2ccc(CO)cc2)=CC(c2cccs2)N(Cc2cccc(OC(F)(F)F)c2)C=C1C(=O)OCCS(C)(=O)=O (stereo not given),0.0527,0.171,-1.31,-3.31,-3.27,-2.84,0.384 (inactive),-0.722,-1.28,-0.481 (inactive),-0.534,-4.14 (inactive),-2.98 (inactive),-1.08 (inactive),0.907 (inactive),0.267 (inactive),-2.93 (inactive),-3.3 (inactive),-1.32,-0.22
O=C1C2C=CC(C(O)C3CC=CCC3)N(n3cnnc3)C2C(=O)N1Cc1ccccc1 (stereo not given),-0.563,-0.801,0.253,-0.379,-0.255,-0.937,-0.132 (inactive),0.46,-0.109,-0.62 (inactive),-0.854,0.0086 (inactive),-1.16 (inactive),-0.071 (inactive),0.216 (inactive),-0.363 (inactive),-1.59 (inactive),-1.35 (inactive),-1.45,0.38
C[C@]1(C(=O)NCC(F)(F)F)c2ccccc2C(=O)N(Cc2cc(F)cc(C(F)(F)F)c2)[C@H]1c1ccc(CO)cc1,-0.493,1.63,-0.357,-0.74,-0.308,0.951,-0.449 (inactive),-0.494,0.206,-0.557 (inactive),0.378,-0.459 (inactive),-0.191 (inactive),-0.191 (inactive),1.32 (inactive),-0.401 (inactive),-0.0567 (inactive),-0.376 (inactive),0.532,-0.0884
